Measurements published in ChEMBL document CHEMBL1961873, “Compounds: GSK PKIS; Assays: Nanosyn kinase panel” (2012).

Assays:
[1] = molecular target: Tyrosine-protein kinase SYK (Homo sapiens) (UniProt P43405); conditions: at 1 µM
[2] = molecular target: T1, Tyrosine-protein kinase Tec (Homo sapiens) (UniProt P42680); conditions: at 0.1 µM
T1 sequence (whole entry): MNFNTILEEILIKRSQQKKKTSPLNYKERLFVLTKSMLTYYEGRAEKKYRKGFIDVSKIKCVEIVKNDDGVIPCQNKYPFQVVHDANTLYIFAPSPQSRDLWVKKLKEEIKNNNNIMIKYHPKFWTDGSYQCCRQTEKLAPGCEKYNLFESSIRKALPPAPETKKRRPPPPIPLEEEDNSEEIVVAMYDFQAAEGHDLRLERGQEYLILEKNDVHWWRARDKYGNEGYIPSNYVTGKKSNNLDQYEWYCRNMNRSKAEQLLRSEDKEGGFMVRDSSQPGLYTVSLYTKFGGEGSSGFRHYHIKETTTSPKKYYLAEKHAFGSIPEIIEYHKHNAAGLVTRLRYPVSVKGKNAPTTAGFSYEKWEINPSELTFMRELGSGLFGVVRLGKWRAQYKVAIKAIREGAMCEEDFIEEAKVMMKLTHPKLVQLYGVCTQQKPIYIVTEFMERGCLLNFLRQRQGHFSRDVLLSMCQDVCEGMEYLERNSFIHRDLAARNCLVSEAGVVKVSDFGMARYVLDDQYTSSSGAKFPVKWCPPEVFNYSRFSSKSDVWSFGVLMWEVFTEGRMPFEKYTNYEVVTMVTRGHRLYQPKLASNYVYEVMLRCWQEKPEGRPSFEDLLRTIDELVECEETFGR

[3] = molecular target: T1, Tyrosine-protein kinase Tec (Homo sapiens); conditions: at 1 µM
[4] = molecular target: Angiopoietin-1 receptor (Homo sapiens) (UniProt Q02763); conditions: at 0.1 µM
Sequence of Angiopoietin-1 receptor (Homo sapiens) (Q02763 whole entry): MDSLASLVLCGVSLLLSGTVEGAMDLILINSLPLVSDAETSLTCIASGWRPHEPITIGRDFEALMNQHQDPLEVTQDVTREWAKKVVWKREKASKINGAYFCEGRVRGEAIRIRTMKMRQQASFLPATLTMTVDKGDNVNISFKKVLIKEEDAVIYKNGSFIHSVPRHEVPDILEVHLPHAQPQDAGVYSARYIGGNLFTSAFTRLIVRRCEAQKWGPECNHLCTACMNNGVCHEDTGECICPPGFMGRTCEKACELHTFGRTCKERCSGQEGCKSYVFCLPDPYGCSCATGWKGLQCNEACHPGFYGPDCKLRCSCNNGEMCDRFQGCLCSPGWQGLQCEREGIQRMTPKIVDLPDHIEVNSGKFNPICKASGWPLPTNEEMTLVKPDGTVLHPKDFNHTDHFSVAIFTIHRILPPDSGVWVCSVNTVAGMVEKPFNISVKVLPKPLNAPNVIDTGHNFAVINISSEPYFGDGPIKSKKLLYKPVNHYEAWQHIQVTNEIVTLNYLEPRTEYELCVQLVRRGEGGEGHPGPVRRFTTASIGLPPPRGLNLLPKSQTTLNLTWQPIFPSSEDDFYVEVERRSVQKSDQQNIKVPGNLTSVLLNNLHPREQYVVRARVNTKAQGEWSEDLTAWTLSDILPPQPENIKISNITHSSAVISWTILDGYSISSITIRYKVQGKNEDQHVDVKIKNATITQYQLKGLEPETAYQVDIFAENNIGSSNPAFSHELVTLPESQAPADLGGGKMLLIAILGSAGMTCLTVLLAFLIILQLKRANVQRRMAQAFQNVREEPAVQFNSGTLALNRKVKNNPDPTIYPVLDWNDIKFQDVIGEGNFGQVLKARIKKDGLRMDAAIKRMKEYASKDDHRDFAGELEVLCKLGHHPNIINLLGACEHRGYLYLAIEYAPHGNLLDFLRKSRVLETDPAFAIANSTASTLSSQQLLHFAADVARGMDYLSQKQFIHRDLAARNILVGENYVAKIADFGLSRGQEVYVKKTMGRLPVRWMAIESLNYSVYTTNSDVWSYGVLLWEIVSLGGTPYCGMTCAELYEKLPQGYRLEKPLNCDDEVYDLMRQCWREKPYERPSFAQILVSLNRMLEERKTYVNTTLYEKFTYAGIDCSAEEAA

[5] = molecular target: Angiopoietin-1 receptor (Homo sapiens) (UniProt Q02763); conditions: at 1 µM
[6] = molecular target: T2, Non-receptor tyrosine-protein kinase TNK1 (Homo sapiens) (UniProt Q13470); conditions: at 0.1 µM
T2 sequence (whole entry): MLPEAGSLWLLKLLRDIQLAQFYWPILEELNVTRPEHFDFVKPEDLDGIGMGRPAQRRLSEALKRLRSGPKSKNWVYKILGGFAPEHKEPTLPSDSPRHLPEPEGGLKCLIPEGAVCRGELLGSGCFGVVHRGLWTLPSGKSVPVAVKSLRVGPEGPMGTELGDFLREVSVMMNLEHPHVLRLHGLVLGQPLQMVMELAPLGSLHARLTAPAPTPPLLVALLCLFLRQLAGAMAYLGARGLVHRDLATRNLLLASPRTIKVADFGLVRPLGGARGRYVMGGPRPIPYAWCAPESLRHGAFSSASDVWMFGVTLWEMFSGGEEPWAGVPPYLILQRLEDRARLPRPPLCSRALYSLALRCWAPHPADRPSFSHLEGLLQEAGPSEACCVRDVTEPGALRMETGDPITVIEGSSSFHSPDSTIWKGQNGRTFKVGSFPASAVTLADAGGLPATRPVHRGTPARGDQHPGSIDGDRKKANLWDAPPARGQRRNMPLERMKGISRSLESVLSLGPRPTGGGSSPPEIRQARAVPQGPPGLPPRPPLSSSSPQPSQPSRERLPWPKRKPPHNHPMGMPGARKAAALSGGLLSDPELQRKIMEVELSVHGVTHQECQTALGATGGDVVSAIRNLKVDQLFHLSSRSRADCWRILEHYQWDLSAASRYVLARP

[7] = molecular target: T2, Non-receptor tyrosine-protein kinase TNK1 (Homo sapiens); conditions: at 1 µM
[8] = molecular target: Activated CDC42 kinase 1 (Homo sapiens) (UniProt Q07912); conditions: at 0.1 µM
Sequence of Activated CDC42 kinase 1 (Homo sapiens) (Q07912 whole entry, looked up): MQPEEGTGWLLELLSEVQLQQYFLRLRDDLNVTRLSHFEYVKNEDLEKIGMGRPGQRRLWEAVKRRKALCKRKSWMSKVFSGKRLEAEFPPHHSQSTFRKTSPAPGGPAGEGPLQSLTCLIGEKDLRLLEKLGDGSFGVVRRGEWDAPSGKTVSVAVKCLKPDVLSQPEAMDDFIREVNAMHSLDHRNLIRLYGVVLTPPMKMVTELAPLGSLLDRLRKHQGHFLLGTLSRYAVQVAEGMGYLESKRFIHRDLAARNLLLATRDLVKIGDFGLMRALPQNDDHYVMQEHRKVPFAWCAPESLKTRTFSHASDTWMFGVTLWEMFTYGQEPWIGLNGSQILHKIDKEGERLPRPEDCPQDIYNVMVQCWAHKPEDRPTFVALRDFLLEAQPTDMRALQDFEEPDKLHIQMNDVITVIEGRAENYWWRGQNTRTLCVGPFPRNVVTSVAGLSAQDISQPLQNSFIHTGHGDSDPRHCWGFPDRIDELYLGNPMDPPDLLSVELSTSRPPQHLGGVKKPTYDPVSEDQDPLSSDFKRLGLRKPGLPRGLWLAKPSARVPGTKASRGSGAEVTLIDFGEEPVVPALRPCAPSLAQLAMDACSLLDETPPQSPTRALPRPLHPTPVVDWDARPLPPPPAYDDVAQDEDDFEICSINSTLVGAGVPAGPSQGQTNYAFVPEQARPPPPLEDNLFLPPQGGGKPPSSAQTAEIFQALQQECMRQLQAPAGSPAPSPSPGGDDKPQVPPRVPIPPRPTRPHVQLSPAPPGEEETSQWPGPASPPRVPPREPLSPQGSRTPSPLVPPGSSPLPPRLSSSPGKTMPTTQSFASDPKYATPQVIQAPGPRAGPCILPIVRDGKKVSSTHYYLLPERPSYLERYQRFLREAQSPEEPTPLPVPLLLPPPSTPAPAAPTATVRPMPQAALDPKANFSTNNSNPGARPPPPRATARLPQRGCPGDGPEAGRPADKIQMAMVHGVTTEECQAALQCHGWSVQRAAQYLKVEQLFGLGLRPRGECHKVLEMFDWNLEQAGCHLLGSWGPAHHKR

[9] = molecular target: Activated CDC42 kinase 1 (Homo sapiens) (UniProt Q07912); conditions: at 1 µM
[10] = molecular target: High affinity nerve growth factor receptor (Homo sapiens) (UniProt P04629); conditions: at 0.1 µM;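 note: each value is a mean of replicate percent inhibition readings against TRKA kinase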
Sequence of High affinity nerve growth factor receptor (Homo sapiens) (P04629 33-796 limits assumed): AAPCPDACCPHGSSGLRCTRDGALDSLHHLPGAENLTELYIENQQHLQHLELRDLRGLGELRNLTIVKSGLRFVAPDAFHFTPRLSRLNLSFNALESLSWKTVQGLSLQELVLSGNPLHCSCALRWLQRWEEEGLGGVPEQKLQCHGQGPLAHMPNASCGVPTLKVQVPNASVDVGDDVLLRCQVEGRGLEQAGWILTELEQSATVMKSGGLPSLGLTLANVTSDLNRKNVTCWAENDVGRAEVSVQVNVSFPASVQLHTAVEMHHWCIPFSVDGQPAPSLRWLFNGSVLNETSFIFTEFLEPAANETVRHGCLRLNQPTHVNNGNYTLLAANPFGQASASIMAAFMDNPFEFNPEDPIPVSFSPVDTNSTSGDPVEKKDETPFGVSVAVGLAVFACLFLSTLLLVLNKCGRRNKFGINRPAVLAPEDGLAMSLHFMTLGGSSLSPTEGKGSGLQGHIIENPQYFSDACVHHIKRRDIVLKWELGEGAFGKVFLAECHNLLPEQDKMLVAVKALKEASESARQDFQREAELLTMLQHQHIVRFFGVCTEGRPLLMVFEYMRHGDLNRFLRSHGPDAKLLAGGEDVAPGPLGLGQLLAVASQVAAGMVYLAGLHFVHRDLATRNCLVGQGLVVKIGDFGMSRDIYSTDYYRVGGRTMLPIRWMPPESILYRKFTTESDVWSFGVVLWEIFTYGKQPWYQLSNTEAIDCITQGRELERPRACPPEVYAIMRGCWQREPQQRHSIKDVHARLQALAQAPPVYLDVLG

Row | SMILES | inhibition [1] [%] | inhibition [2] [%] | inhibition [3] [%] | inhibition [4] [%] | inhibition [5] [%] | inhibition [6] [%] | inhibition [7] [%] | inhibition [8] [%] | inhibition [9] [%] | inhibition [10] [%]
1 | Cc1cccc(-c2n[nH]cc2-c2ccc3ncccc3n2)n1 | -0.38 | 0.76 | 1.51 | 1.2 | 3.33 | -0.63 | 0.33 | -0.11 | 0.91 | -1
2 | Nc1nc(-c2ccc3c(c2)C(=Cc2cc(Br)c(O)c(Br)c2)C(=O)N3)cs1 | 0.99 | -1.8 | -1 | -0.24 | 3.72 | 0.05 | 37.1 | -1.13 | -0.19 | 1.01
3 | COc1cc2ncn(-c3cc(OCc4ccccc4Cl)c(C(N)=O)s3)c2cc1OC | 1.86 | 1.67 | 7.65 | 3.11 | 26.9 | 16.9 | 63.2 | 0.35 | 7.05 | 0.53
4 | COc1cccc(-n2ncc3c(N/N=C/c4cccc(F)c4)ncnc32)c1 | -0.87 | -1.33 | 2.09 | 1.49 | 9 | 2.13 | 2.44 | 0.24 | 0.25 | 3.27
5 | COc1cc2ncn(-c3cc(O[C@@H](C)c4ccccc4Cl)c(C(N)=O)s3)c2cc1OC | -4.6 | 1.7 | 7.65 | 4.95 | 24.2 | 33.8 | 79.5 | 3.06 | 6.07 | 1.91
6 | CC(C)=Cc1cccc2c1/C(=N/Nc1ccc(S(N)(=O)=O)cc1)C(=O)N2 | -2.03 | 2.44 | 10.1 | 0.37 | 3.74 | 9.88 | 65.6 | 0.01 | 2.76 | 6.87
7 | CN(C)c1cc2c(Nc3ccc4nc(Cc5ccccc5)[nH]c4c3)ncnc2cn1 | 1.5 | 5.94 | 11.9 | 3.86 | 4.47 | 6.39 | 21 | 1.01 | 4.65 | 4.28
8 | CCn1c(-c2nonc2N)nc2cnc(Oc3cccc(NC(=O)c4ccc(OCCN5CCOCC5)cc4)c3)cc21 | 1.88 | 3.35 | 5.81 | 3.75 | 6.59 | 0.95 | 5.9 | -0.31 | -0.19 | 4.32
9 | Cc1nn(C)c2cc(N(C)c3ccnc(Nc4cccc(S(N)(=O)=O)c4)n3)ccc12 | -0.53 | 25.8 | 67.9 | 10.6 | 52.5 | 30 | 80.7 | 0.86 | 10.2 | 2.81
10 | CCn1c(-c2nonc2N)nc2cncc(C(=O)N3CCNCC3)c21 | 3.25 | 7.87 | 7.17 | 6.61 | 5.14 | 3.89 | 5.69 | 1.51 | 1.52 | 1.71
11 | NCc1ccc(-c2nc(-c3ccc(Cl)c(O)c3)c(-c3ccncc3)[nH]2)cc1 | 1.13 | 6.38 | 33 | 4.33 | 21 | -1.81 | 1.42 | -0.36 | -0.9 | -4.35
12 | Cc1ccc(C(=O)NC2CCCCC2)cc1-c1ccc(C(=O)NCC2CC2)cc1 | 0.52 | 4.18 | 5.66 | 1.79 | 4.17 | 0.56 | -2.52 | 2.3 | 4.5 | 2.3
13 | Cc1cc(O)cc(C)c1/C=C/c1cncc(-c2nn[nH]n2)c1 | -1.42 | 15.1 | 65 | 4 | 4.4 | 35.1 | 84.2 | 1.68 | 22 | 3.09
14 | O=C1NC(=O)C(c2cccc(Cl)c2)=C1Nc1ccc(O)c(Cl)c1 | 0.79 | 1.84 | 1.44 | 1.54 | 3.61 | 0.52 | 8.8 | -0.75 | -0.58 | -3.23
15 | O=C1NC(=O)C(c2ccccc2Cl)=C1Nc1cccc(O)c1 | -0.68 | 3.78 | 4.55 | 1.47 | 5.97 | 3.82 | 2.57 | 1.29 | 3.26 | 4.19
16 | CCn1c(-c2nonc2N)nc2cncc(C(=O)N3CC[C@H](N)C3)c21 | 1.83 | 4.37 | 3.68 | 11.3 | 11.4 | 2.94 | 2.95 | 1.08 | 1.01 | 0.41
17 | Cn1cc(C=C2C(=O)Nc3cccnc32)c2ccccc21 | -2.64 | 2.46 | 8.75 | 2.82 | 5.24 | 4.27 | 9.9 | 0.71 | 1.72 | 13.9

Row | SMILES | inhibition [1] [%] | inhibition [2] [%] | inhibition [3] [%] | inhibition [4] [%] | inhibition [5] [%] | inhibition [6] [%] | inhibition [7] [%] | inhibition [8] [%] | inhibition [9] [%] | inhibition [10] [%]
18 | c1cnn2ncc(-c3ccnc(Nc4ccc5c(c4)OCCO5)n3)c2c1 | 13.2 | 6.85 | 19.8 | 3.72 | 20.5 | 18.1 | 64.5 | 3.29 | 21.7 | 5.45
19 | NC(=O)c1ccc(-c2nc(-c3ccccn3)c(-c3ccc4c(c3)OCO4)[nH]2)cc1 | 0.21 | 3.16 | 2.63 | 5.33 | 5.38 | 1.36 | -0.98 | 0.29 | 1.03 | 1.52
20 | Nc1ncnc2occ(-c3ccc(NC(=O)Nc4cc(C(F)(F)F)cc(C(F)(F)F)c4)cc3)c12 | -6.95 | 3.65 | 6.33 | 29.1 | 77.5 | 4.85 | 33.8 | 1.04 | 1.13 | 37.1
21 | CC1=C(C(=O)Nc2ccc3[nH]ncc3c2)C(c2ccc(Cl)c(Cl)c2)CC(=O)N1 (stereo not given) | 1.43 | 2.26 | 6.35 | 2.31 | 4.81 | -0.39 | 9.22 | 0.3 | 1.41 | 2.44
22 | [O-][S+]1CCN(Cc2ccc(-c3ccc4ncnc(Nc5ccc(OCc6ccccc6)c(F)c5)c4c3)o2)CC1 | -0.11 | 3.42 | 4.7 | 2.18 | 2.24 | 0.61 | 7.01 | 0.67 | 0.38 | 1.24
23 | CS(=O)(=O)CCN(CC#N)Cc1ccc(-c2ccc3ncnc(Nc4ccc(OCc5cccc(F)c5)c(Cl)c4)c3c2)o1 | 1.94 | -2.12 | -1.96 | 2.27 | 1.84 | 2.76 | 23.2 | -0.59 | 0.01 | 2.64
24 | CCn1c(-c2nonc2N)nc2c(C#CC(C)(C)O)nc(CN3CCCC3)cc21 | -0.03 | -0.24 | 1.81 | 2.79 | 3.96 | -0.12 | -4.05 | -0.98 | -1.32 | -2.07
25 | NS(=O)(=O)c1cccc(-c2ccc3c(NC(=O)C4CC4)n[nH]c3c2)c1 | 0.39 | -1.67 | -2.6 | 1.65 | 3.55 | -2.18 | 2.91 | -0.31 | 0.27 | 0.7
26 | CS(=O)(=O)CCNCc1ccc(-c2ccc3ncnc(Nc4ccc(OCc5cccc(F)c5)c(C(F)(F)F)c4)c3c2)o1 | 1.13 | 3.58 | 4.26 | 4.55 | 5.67 | 4.87 | 10.5 | 0.57 | 1.13 | 1.7
27 | COc1cc(C)c(NC(=O)CN(C)C)cc1Nc1nc(Nc2cccc(F)c2C(N)=O)c2cc[nH]c2n1 | 0.44 | 1.93 | 3.64 | 0.55 | 0.17 | 30.8 | 73.4 | 1.18 | 14 | 2.31
28 | CN1CCC(C(=O)Nc2n[nH]c3nnc(-c4ccccc4)cc23)CC1 | -1.15 | 3.47 | 4.52 | 2.55 | 7 | 2.98 | 7.95 | 1.4 | 1.85 | 0.43
29 | Cc1nnc(-c2ccc(C)c(-c3ccc(C(=O)Nc4cccc(C#N)c4)cc3)c2)o1 | -0.57 | 4.05 | 3.86 | 3.65 | 5.45 | -0.4 | 5.43 | 0.82 | 2 | 1.28
30 | COc1cc(C=NNc2ncnc3c2cnn3-c2ccccc2)ccc1O | 43.1 | 4.48 | 12.9 | 13 | 52.4 | 10.8 | 51.1 | 1.06 | 5.3 | 3.95
31 | Nc1nc(-c2ccccn2)c(-c2ccc3ncccc3n2)s1 | -0.74 | 3.91 | 7.33 | 2.07 | 1.68 | 3.7 | 5.67 | 2.33 | 2.94 | 3.9
32 | CCCN1CCC(Oc2cc(Nc3nc(Nc4cccc(F)c4C(N)=O)c4cc[nH]c4n3)c(OC)cc2Cl)CC1 | 2.76 | 1 | 3.16 | 4.02 | 10.1 | -2.66 | 1.46 | -0.19 | 2.16 | 2.22
33 | CCc1cccc(NC(=O)Nc2ccc(Oc3ccc4nc(NC(=O)OC)[nH]c4c3)cc2)c1 | -0.99 | 2.07 | 3.91 | 46.2 | 55.7 | 3.34 | 13.8 | -0.42 | 1.35 | 30.8
